Drawing on PubChem BioAssay (NCATS), this text covers Potency for 17 compounds.

Experiment in all cases: qHTS profiling for inhibitors of Plasmodium falciparum proliferation (AID 504749); further: nearly all actives have a fitted effect of over 60% in size
Common to all, as to conditions: P. falciparum in erythrocytes, SYBR Green DNA, 72 h; series mostly up to 28.7 µM
In general terms: qHTS replaces the single test concentration by a dilution series.

For one test, the system named is CP260. An outline of the steps: (§1)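 Fluorescence of SYBR Green-bound parasite DNA, read at 485/535 nm, served as the growth measure. Infected erythrocytes were cultured with compound 72 h; artemisinin (0.29 uM) and DMSO wells defined the normalization range.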
The next test has as its system CP262. An outline of the steps: as §1
The next test deals with CP265. In short, it runs like this:
as §1

The test system of another test is CP266. An outline of the steps: as §1
In the next test the test system is CP268. An outline of the steps: as §1
The test system of another test is CP269. An outline of the steps:
as §1

The subject of a further test is CP286. In short, it runs like this:
as §1

In a further test the test system is CP291. An outline of the steps:
as §1

The test system of another test is CP297. In short, it runs like this: as §1
A further test has as its system CP305. An outline of the steps: as §1

The structures appear in SMILES notation. Results filed as inconclusive are left out. Activity calls are given as the source filed them. The call rests on the fitted dose curve; in most records, active means well fitted inhibition curve with a large enough effect; inconclusive means small, poorly fitted or top-dose-only effect; inactive means flat fitted curve, though single readings scatter.
Potency means the concentration at half of the fitted maximal effect.

On to `C=CC(N)CCC(=O)O` (centres undefined), for which the Potency result in the test on CP260, in the test on CP262, in the test on CP265, in the test with CP266, in the test with CP268 and in the test with CP269 was “inactive” in each case. Moreover, the Potency entry in the test with CP286, in the test on CP291, with CP297 and with CP305 was “inactive” each time.
For the compound `Cc1[nH]cnc1CN1CCc2c(c3ccccc3n2C)C1=O`, the Potency entry in the test on CP260, with CP262, with CP265, with CP266, with CP268 and in the test on CP269 was “inactive” each time. The Potency result in the test with CP286, in the test with CP291, in the test on CP297 and in the test with CP305 was “inactive” throughout.
Regarding `CC1(C)S[C@@H]2[C@H](NC(=O)[C@H](NC(=O)N3CCN(S(C)(=O)=O)C3=O)c3ccccc3)C(=O)N2[C@H]1C(=O)O`, the Potency entry in the test with CP260, in the test on CP262, in the test with CP265, with CP266, in the test on CP268 and with CP269 was “inactive” in each case. Also, the Potency result in the test on CP286, in the test with CP291, in the test with CP297 and in the test with CP305 was “inactive” each time.
For the compound `CN1[C@@H]2CC[C@H]1CC(OC(=O)C(CO)c1ccccc1)C2` (some centres undefined), the Potency entry with CP260, in the test with CP262, in the test on CP265, with CP266, in the test with CP268 and in the test on CP269 was “inactive” each time. The Potency result with CP286, with CP291, in the test with CP297 and in the test with CP305 was “inactive” each time.
For the compound `O=C1CN(/N=C/c2ccc(-c3ccc([N+](=O)[O-])cc3)o2)C(=O)N1`, the Potency entry in the test with CP260, with CP265, in the test with CP266, with CP268, with CP269 and with CP286 was “inactive” throughout. For the same compound, the Potency result with CP291, in the test with CP297 and with CP305 was “inactive” throughout.
As for `CCOc1ccc2nc(S(N)(=O)=O)sc2c1`, the Potency result in the test on CP260, with CP262, with CP265, in the test with CP266, with CP268 and in the test with CP269 was “inactive” in each case. Moreover, the Potency entry in the test on CP286, in the test on CP297 and with CP305 was “inactive” in each case.
With `CC1(C)C[C@@H]1C(=O)N/C(=C\CCCCSC[C@H](N)C(=O)O)C(=O)O`, the Potency entry in the test with CP262, in the test on CP265, with CP266, in the test with CP268, in the test with CP269 and in the test with CP286 was “inactive” in each case. Also, the Potency entry in the test on CP291, in the test with CP297 and with CP305 was “inactive” throughout.
Turning to `CC(N)C(=O)OC(C)(C)Cc1ccc(Cl)cc1` (centres undefined), the Potency entry with CP262 and in the test with CP266 was “inactive” each time. For the same compound, the Potency in the test on CP297 was 9.53 µM (active).
Consider `N=c1ccn2c(n1)O[C@H]1[C@H](O)[C@@H](CO)O[C@H]12`, for which the Potency result in the test on CP260, in the test on CP262, with CP265, in the test with CP266, in the test on CP268 and in the test with CP269 was “inactive” each time. In addition, the Potency result with CP286, in the test with CP291 and in the test on CP305 was “inactive” throughout.
In the case of `CN1CCN(c2cc3c(nn2)Oc2ccccc2N3C)CC1`, the Potency entry in the test on CP260, in the test on CP262, in the test with CP265, in the test on CP268, in the test on CP269 and in the test with CP286 was “inactive” in each case. Also, the Potency entry in the test on CP291, in the test with CP297 and in the test on CP305 was “inactive” in each case.
Regarding `CC(=O)[C@]1(O)Cc2c(O)c3c(c(O)c2[C@@H](O[C@H]2C[C@H](N)[C@H](O)[C@H](C)O2)C1)C(=O)c1c(O)cccc1C3=O`, the Potency in the test with CP260 was 3.55 µM (active); in the test on CP262, 15.1 µM (active); in the test with CP268, 12 µM (active); in the test on CP269, 9.53 µM (active); with CP286 it was 2.24 µM (active); in the test with CP291 it was 9.53 µM (active). Also, the values for the Potency in the test with CP297 and in the test with CP305 were 13.5 µM (active) and 7.57 µM (active), respectively.
With `COc1ccc(/C=C/C(=O)Nc2ccccc2C(=O)O)cc1OC`, the Potency entry in the test with CP260, with CP262, in the test with CP265, in the test with CP266, with CP268 and in the test on CP269 was “inactive” in each case. The Potency result in the test with CP286, in the test with CP291, with CP297 and with CP305 was “inactive” each time.
For `Cc1ccccc1CNc1ncnc2c1ncn2C1OC(CO)C(O)C1O` (centres undefined), the Potency result with CP260, in the test with CP262, in the test on CP265, with CP266, in the test with CP268 and in the test on CP269 was “inactive” each time. The Potency entry with CP286, with CP291, in the test on CP297 and with CP305 was “inactive” in each case.
Consider `c1ccc2sc(SSc3nc4ccccc4s3)nc2c1`, for which the Potency result with CP260, in the test with CP262, in the test on CP265, in the test on CP268, with CP269 and in the test on CP286 was “inactive” each time. Further, the Potency result in the test on CP291, with CP297 and with CP305 was “inactive” in each case.
With `CN(C)c1ccc(C(=C2C=CC(=[N+](C)C)C=C2)c2ccccc2)cc1`, the Potency in the test on CP260 is 7.08 µM (active); with CP265, 11.2 µM (active); with CP266 it was 12 µM (active); in the test with CP269, 10.7 µM (active); in the test with CP286 it was 2 µM (active). In addition, the Potency result in the test on CP262 is “inactive”.
On to `C[S+](CC[C@H](N)C(=O)O)C[C@H]1O[C@@H](n2cnc3c(N)ncnc32)[C@H](O)[C@@H]1O` (some centres undefined), for which the Potency result with CP260, in the test on CP262, in the test with CP268, in the test on CP269, with CP286 and with CP291 was “inactive” throughout. In addition, the Potency entry in the test with CP297 and in the test on CP305 was “inactive” in each case.
In the case of `CCCOC(=O)c1ccc(O)cc1`, the Potency result with CP260, in the test with CP262, with CP265, in the test on CP266, with CP268 and in the test on CP269 was “inactive” each time. The Potency entry in the test with CP286, with CP291, in the test with CP297 and with CP305 was “inactive” throughout.
